From PubChem
Rin1-Abl PPI inh – human Rin1-Abl interaction inhibition; P00519+Q13671; TR-FRET Rin1/Abl binding, biochemical; 360,000 tested, 0.4% active; inhibition, % at 7.35 µM; in the data active = inhibition above about 5%, passing the limit was not always enough
Target sequence (P00519 whole entry, looked up): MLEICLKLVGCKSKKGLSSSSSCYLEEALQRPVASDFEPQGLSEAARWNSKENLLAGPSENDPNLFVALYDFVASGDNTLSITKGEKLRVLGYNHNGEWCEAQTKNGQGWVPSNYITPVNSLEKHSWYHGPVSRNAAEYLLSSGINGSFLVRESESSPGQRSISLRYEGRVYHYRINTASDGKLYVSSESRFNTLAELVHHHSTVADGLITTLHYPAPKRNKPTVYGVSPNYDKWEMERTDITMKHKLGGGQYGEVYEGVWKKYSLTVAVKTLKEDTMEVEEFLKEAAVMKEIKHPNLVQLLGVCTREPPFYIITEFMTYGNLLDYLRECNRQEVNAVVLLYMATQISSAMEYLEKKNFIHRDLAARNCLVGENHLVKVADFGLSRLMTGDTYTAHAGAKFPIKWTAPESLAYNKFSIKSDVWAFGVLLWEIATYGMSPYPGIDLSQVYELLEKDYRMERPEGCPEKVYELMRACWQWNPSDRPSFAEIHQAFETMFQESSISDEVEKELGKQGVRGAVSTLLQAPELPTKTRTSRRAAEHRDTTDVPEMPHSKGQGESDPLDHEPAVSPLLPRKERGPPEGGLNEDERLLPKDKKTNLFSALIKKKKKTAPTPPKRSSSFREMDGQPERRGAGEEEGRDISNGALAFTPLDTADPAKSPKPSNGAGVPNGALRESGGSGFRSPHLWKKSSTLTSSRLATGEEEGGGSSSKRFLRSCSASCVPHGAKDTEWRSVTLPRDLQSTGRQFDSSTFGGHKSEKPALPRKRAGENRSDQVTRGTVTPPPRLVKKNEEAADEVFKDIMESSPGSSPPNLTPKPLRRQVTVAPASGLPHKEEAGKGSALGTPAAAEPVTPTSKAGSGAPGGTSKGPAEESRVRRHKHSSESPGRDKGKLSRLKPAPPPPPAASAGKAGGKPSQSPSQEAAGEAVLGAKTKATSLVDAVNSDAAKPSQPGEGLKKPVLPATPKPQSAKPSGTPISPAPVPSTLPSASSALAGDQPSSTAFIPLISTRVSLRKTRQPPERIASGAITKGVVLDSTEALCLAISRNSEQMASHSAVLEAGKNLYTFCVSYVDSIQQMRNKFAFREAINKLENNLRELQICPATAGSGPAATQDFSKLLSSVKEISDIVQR
Target sequence (Q13671 whole entry, looked up): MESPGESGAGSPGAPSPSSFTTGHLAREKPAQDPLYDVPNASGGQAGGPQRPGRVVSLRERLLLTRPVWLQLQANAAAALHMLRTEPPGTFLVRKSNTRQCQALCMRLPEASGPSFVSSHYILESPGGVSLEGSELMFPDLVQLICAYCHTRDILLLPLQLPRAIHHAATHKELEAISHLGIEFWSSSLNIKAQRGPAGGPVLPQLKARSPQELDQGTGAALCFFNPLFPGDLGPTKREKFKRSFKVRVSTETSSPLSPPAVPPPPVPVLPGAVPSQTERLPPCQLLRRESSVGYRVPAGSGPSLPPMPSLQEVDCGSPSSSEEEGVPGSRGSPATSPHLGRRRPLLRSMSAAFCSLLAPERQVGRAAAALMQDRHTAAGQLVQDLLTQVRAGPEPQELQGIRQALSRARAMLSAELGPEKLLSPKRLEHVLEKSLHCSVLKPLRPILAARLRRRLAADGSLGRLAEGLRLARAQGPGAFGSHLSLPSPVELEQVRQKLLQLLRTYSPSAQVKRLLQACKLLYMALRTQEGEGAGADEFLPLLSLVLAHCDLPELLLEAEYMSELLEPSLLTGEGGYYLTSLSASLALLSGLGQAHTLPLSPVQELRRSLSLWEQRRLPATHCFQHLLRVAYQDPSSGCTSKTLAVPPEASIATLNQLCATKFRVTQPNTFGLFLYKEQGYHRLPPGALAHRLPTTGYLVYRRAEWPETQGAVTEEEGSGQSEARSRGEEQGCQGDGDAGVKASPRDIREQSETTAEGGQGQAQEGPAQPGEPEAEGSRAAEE
Calb FLC – C. albicans growth modulation with fluconazole; 300,000 tested, 0.57% active; growth inhibition, % (test concentration not listed); C. albicans CaCi-2 (fluconazole-resistant clinical isolate) + fluconazole, Alamar Blue growth, 48 h;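 active = growth inhibition above about 58% in most replicates, limit read from the data, passing the limit was not always enough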;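 also: all wells also contain fluconazole at 8 µg/ml as a sub-toxic cotreatment; 0% = median of DMSO wells and 100% = median of geldanamycin control wells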
Fh CTSL1 inh – cathepsin L1 inhibition, PFM18AAP counter-screen; recombinant F. hepatica cathepsin L1, Z-Leu-Arg-MCA fluorescence; inhibition, % at 5.96 µM; 300,000 tested, 0.49% active;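 active = inhibition above the mean of all tested compounds plus 3 SD, set per screening campaign, cut at about 17% in these data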;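 also: 0% = plate median of test compound wells and 100% = 1 µM Z-Phe-Ala-diazomethylketone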
M18AAP inhibitor – PfM18AAP enzyme inhibition; inhibition, % at 7.35 µM; recombinant PfM18AAP, H-Glu-NHMec fluorogenic cleavage; 290,000 tested, 1.2% active;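 active = inhibition above the campaign mean inhibition over all tested compounds plus 3 SD, cut at about 28% in these data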;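 also: 0% = plate median of test compound wells and 100% = 2 mM ZnCl2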
Rin1-Abl confirm – Rin1-Abl interaction inhibition confirmation; 1,300 tested, 49% active; shares compounds with Rin1-Abl PPI inh; TR-FRET Rin1-Abl binding, purified proteins; inhibition, % at 7.35 µM; in the data active = inhibition above about 6.5%
GFP quench-1 – GFP fluorescence interference artifact; inhibitors/quenchers counterscreen; inhibition, % at 6.75 µM; shares compounds with Rin1-Abl PPI inh; 1,300 tested, 8.5% active; in the data active = inhibition above about 6.5%;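 also: ABL1-eGFP fusion protein alone without its partner RIN1-SBP; 0% = protein with vehicle and 100% = wells lacking protein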
GFP quench dose – quenches GFP in dose response, Rin1-Abl counter-screen; shares compounds with Rin1-Abl PPI inh; GFP fluorescence interference/quenching counterscreen; IC50, µM; 230 tested, under 10 active;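 also: ABL1-eGFP fusion protein alone without its RIN1 binding partner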
GFP quench-2 – quenches GFP fluorescence in Rin1-Abl counterscreen. shares compounds with Rin1-Abl PPI inh. GFP fluorescence quenching counterscreen, biochemical. IC50, µM. 25 tested, under 10 active
* marks the source's active call; other numbers are inactive results; x = no result given. The list is not random: actives were taken first. Their share in the collection is about 2.1%. Unless noted, no rule for the calls is given here.

SMILES	Rin1-Abl PPI inh	Calb FLC	Fh CTSL1 inh	M18AAP inhibitor	Rin1-Abl confirm	GFP quench-1	others
CCC(C)NS(=O)(=O)c1ccc(S(=O)(=O)N(CC(=O)Nc2ccccc2)Cc2ccco2)cc1 (centres undefined)	4.8*	9.1	-8.3	-14.1	0.1	0.3
c1ccc(CNc2nc(NCCc3ccncc3)c3sccc3n2)cc1	20.1*	x	x	x	10.5*	0.2
N#Cc1c(N)sc(=S)c2c1CCCCC2	0.8	5.0	2.9	8.3	x	x
O=C(O)/C=C/C(=O)Nc1ccc(-n2ccc(C(F)(F)F)n2)cc1	6.4*	-4.1	-1.8	2.5	0.1	0.6
CCCc1cc(=O)n2[nH]c(-c3ccccc3)cc2n1	-0.2	-18.5	3.4	-2.3	x	x
OCC[C@@H]1C[C@@H](O)[C@H](O)[C@@]2(Cc3ccccc3CO2)O1	8.9*	-1.6	-1.6	2.2	-2.5	-0.7
COc1ccc(CCNC(=O)N2c3ccccc3Sc3ccccc32)cc1	-0.3	19.2	7.5	10.3	x	x
CC(C)c1nc2oc3c(NCC4CCCO4)ncnc3c2c2c1COC(C)(C)C2 (centres undefined)	0.0	6.6	x	-13.2	x	x
Cc1cc(C(=O)Nc2nc3c(C)cccc3s2)c(C)o1	-2.0	22.1	4.5	-1.5	x	x
Cn1c(CCC(=O)Nc2ccc(N3CCOCC3)cc2)nc(=O)c2ccccc21	9.6*	1.5	-2.4	5.2	-3.8	-0.6
N#Cc1ccsc1NC(=O)CN1CCN(c2ccc(O)cc2)CC1	10.2*	-29.7	-3.8	30.0*	-0.9	-0.1
Cc1cc(C)n2c(SCC(=O)NC3CCCCC3)nnc2n1	2.9	10.4	-6.8	5.0	x	x
CN(C(=O)c1ccc(NC(=O)Cc2cccc(NC(=O)C3CCN(C(=O)C4CCC4)CC3)c2)cc1)C1CCCC1	-0.9	x	x	x	x	x
NC(=O)c1c(NC(=O)c2cccc(N3C(=O)CCC3=O)c2)sc2c1CCCCC2	1.2	x	2.1	25.8	x	x
CC(=O)Nc1cccc(-c2ccnc3c2CC(C(=O)NCc2ccc(N(C)C)cc2)O3)c1 (centres undefined)	16.9*	x	x	x	10.3*	0.7
Cc1cccc(C(=O)Nc2cccc(C(=O)N/N=C/c3ccccn3)c2)c1	19.0*	-4.9	1.2	4.4	-2.6	0.0
CCCCN(C)C(=O)c1ccc(Nc2nc(C(N)Cc3ccc(C(F)(F)F)cc3)cs2)nc1 (centres undefined)	8.1*	x	x	x	4.8	-0.6
[O-]C(=C(C(=S)Nc1cccc2ccccc12)[n+]1cccc(CO)c1)c1ccc(Cl)s1	12.7*	x	x	x	-0.3	0.0
COc1ccc(Nc2n[nH]c(N)c2C(N)=O)cc1	-1.1	6.0	-0.5	9.7	x	x
CCCOC(=O)CCCC[C@H]1SC[C@@H](NC(=O)OC)[C@H]1NC(=O)OC	5.3	-12.5	0.8	-1.7	x	x
CC(=O)Nc1cc2c(nc1C)nc(C)n2Cc1ccc(Br)cc1	17.9*	2.9	0.6	4.1	21.7*	-3.6	GFP quench dose=>67.6
CC1=CC(C)(C)N(C(=O)CN2C(=O)CCC2=O)c2ccc(C)cc21	-0.7	-4.3	0.0	3.9	x	x
CC[C@]12c3[nH]c4ccc(OC)cc4c3CCN1C(=O)C(CC(=O)NCCCn1ccnc1)C[C@@H]2C(=O)N1CCN(C(=O)c2ccco2)CC1 (some centres undefined)	6.9	x	x	x	x	x
O=C(COc1ccccc1)NNc1nc2c(F)cc(F)cc2s1	-0.5	5.5	-1.4	2.4	x	x
Cc1ccc(-n2c(-c3ccccc3)nnc2-c2cccs2)cc1	-1.0	-14.1	-1.2	3.3	x	x
SMILES	Rin1-Abl PPI inh	Calb FLC	Fh CTSL1 inh	M18AAP inhibitor	Rin1-Abl confirm	GFP quench-1	others
CN(CCc1ccccc1)C(=O)c1ccc(NC(=O)Cc2ccc(NC(=O)C3CCN(C(=O)c4ccccc4)CC3)cc2)cc1	41.4*	x	x	x	41.6*	0.5	GFP quench dose=>67.5;GFP quench-2=>67.5
COc1ccc(-c2noc(CCC(=O)N3CCN(c4ccc(C(F)(F)F)cc4)CC3)n2)cc1	-0.9	x	x	x	x	x
C[C@@H]1O[C@@H](O[C@@H]2[C@@H](O)[C@H](OCCc3ccc(O)c(O)c3)O[C@H](CO)[C@H]2OC(=O)/C=C/c2ccc(O)c(O)c2)[C@H](O)[C@H](O)[C@H]1O	30.5*	x	x	x	33.6*	2.5
CN(C(=O)c1ccc(NC(=O)Cc2ccc(NC(=O)C3CCN(C(=O)C4CCCC4)CC3)cc2)cc1)C1CC1	78.2*	x	x	x	84.5*	-0.7
CCCCCCN1CC(=O)N2Cc3[nH]c4ccccc4c3C[C@H]2C1=O	3.3	8.0	1.7	0.2	x	x
OC[C@@H]1CN(Cc2ccc(-c3ccccc3)cc2)C[C@H](n2cnc3c(NCc4ccco4)ncnc32)O1	10.2*	x	x	x	6.7*	-1.3
CCOc1ccccc1/C=N/Nc1ccc(Cl)nn1	-0.7	-0.2	0.3	7.0	x	x
O=c1/c(=C/c2cn(-c3ccccc3)nc2-c2ccc(F)cc2)sc2nc3ccccc3n12	x	x	x	-10.0	x	x
CCOC(=O)c1c(NC(=O)CN(C)C2CCN(C)CC2)sc(C(=O)Nc2ccccc2)c1C	7.6*	-4.0	1.5	-7.7	-1.0	-0.5
O=C(COC(=O)c1cccnc1)Nc1ccc(F)cc1	5.7*	3.3	-8.0	-18.1	-2.1	-0.4
CCCOc1ccc(/C=C/C(=O)N2CCN(C(=O)c3ccco3)CC2)cc1OC	15.4*	x	x	x	16.8*	-0.7	GFP quench dose=>67.5
O=S(=O)(Nc1c(S(=O)(=O)c2ccccc2)c2nc3ccccc3nc2n1C1CCCCC1)c1ccccc1	9.8*	-1.6	-1.4	4.2	-3.8	0.1
CCOC(=O)N1CCN(C(=O)/C=C/c2ccc(OC)c(OC)c2)CC1	-2.3	34.9	-11.2	-5.0	x	x
O=C(O)c1ccccc1N/N=C/c1cc(Br)cc(Br)c1O	-4.1	-5.5	12.2	5.6	x	x
O=C(CN1CCN(c2ccc(O)cc2)CC1)Nc1ccccc1C(=O)NCCc1ccccc1	-1.9	x	x	x	x	x
COC(=O)C1C(=O)C=C(Nc2ccc(F)cc2)CC1c1ccc(OC)cc1 (centres undefined)	6.4*	11.7	-4.3	-4.3	-2.5	0.2
CCOC(=O)/C(=N/Nc1ccccc1)c1csc(Nc2ccccc2)n1	-4.3	-26.7	4.9	12.6	x	x
CC(C)c1nc2oc3c(NCCO)ncnc3c2c2c1COC(C)(C)C2	7.7*	-4.5	1.4	3.8	7.7*	0.7
Cc1ccc(C)c(NC(=O)CCc2c(C)nn(-c3ccc(N4CCCCC4)nn3)c2C)c1	12.0*	0.6	1.0	-3.3	0.0	0.3
Nc1nc(-c2ccc([N+](=O)[O-])cc2)cc(=O)[nH]1	13.5*	x	x	x	11.2*	-0.2
CN(CCc1ccccc1)C(=O)c1ccc(NC(=O)Cc2ccc(NC(=O)C3CCN(C(=O)C4CCCC4)CC3)cc2)cc1	59.6*	x	x	x	67.6*	0.6	GFP quench dose=>67.5;GFP quench-2=>67.5
O=C(O)CCCC[C@@H]1SC[C@@H]2NC(=O)N[C@@H]21	83.9*	-1.5	-0.7	x	92.9*	-0.6	GFP quench dose=>67.6
OC(COCCOc1ccc(Br)cc1)CN1CCN(Cc2ccccc2)CC1 (centres undefined)	-2.2	-4.0	3.0	0.6	x	x
CN(CC(=O)Nc1cccc(S(=O)(=O)NC2=NCCC2)c1)Cc1ccccc1Cl	3.4	x	x	x	x	x
